Screens deposited in PubChem by National Center for Advancing Translational Sciences (NCATS).
Pol eta inh-1 – qHTS for Inhibitors of Polymerase Eta; actives 1.2% (n = 390,000); DNA polymerase eta (Homo sapiens), Q9Y253; AID 588591, 2011; Potency, µM (doses to about 114 µM), usual class: inhibitors; recombinant Pol eta, fluorescent DNA replication assay
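Fluorescent replication assay: 50 nM final substrate added after a 15 min room-temperature compound preincubation with 10 nM enzyme. Signal taken at 0 min and again at 10 min.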
GCN5L2 inh – qHTS Assay for Inhibitors of GCN5L2. Potency, µM (titrated, usually from 58.9 µM), most hits filed as inhibitors. GCN5L2 HAT assay, ThioGlo1 CoA-SH fluorescence. AID 504327, 2011. Histone acetyltransferase KAT2A (Homo sapiens), Q92830. actives 0.21% (n = 390,000)
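Free CoA generated was detected with ThioGlo1 (50uM) fluorescence at Ex340nm/Em540nm, read immediately and after 20 min at room temperature. Enzyme, 20 nM in HEPES pH 7.5 buffer, saw compounds 15 min before adding 75uM H3(1-25) peptide and 70uM acetyl-CoA.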
Pol beta inh – qHTS Assay for Inhibitors of DNA Polymerase Beta; P06746; Pol beta primer extension/strand displacement, fluorescence kinetic; Potency, µM (titrated, usually from 114 µM), actives largely listed as inhibitors; actives 1.3% (n = 340,000); AID 485314, 2010
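Enzyme-only controls used 10 nM Pol beta; buffer lacking enzyme served as negative control. Compound preincubated 15 min, then 50 nM substrate added; 0 and 10 min reads at room temperature.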
GLS inh – qHTS for Inhibitors of Glutaminase (GLS); Glutaminase kidney isoform, mitochondrial (Homo sapiens), O94925; GLS enzymatic activity, qHTS titration; Potency, µM (highest dose often 45.5 µM), usual class: inhibitors; actives 0.21% (n = 410,000); AID 624170, 2012
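hKGA; 45 mM KH2PO4 pH 8.2 + 0.02% Tween-20; cpd via pin tool; 1 mM Gln soln; GluOx/HRP/Amplex Red; RT 30 min; fluor. t0 & final.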
Pol iota inh – qHTS for Inhibitors of Polymerase Iota | DNA polymerase iota (Homo sapiens), Q9UNA4 | Pol iota fluorescent replication assay, 10 min | Potency, µM (highest dose often 115 µM), actives largely listed as inhibitors | actives 1% (n = 390,000) | AID 588590, 2011
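Fluorescent replication assay read twice, at 0 min and 10 min after adding 50 nM (final) substrate. Enzyme (10 nM) and compounds were first incubated 15 min at room temperature; enzyme-free buffer wells were negative controls.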
Pol kappa inh-1 – qHTS for Inhibitors of Polymerase Kappa; actives 0.53% (n = 400,000); DNA polymerase kappa (Homo sapiens), Q9UBT6; Potency, µM (top dose mostly 107 µM), usual class: inhibitors; purified Pol kappa, fluorescent DNA synthesis assay, 10 min
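Pol kappa 10 nM + cpd, 15 min RT; start w/ substrate 50 nM final; fluorescence kinetic read, 0 and 10 min. Neg ctrl: buffer, no enzyme.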
Pol iota confirm – qHTS for Inhibitors of Polymerase Iota: Confirmatory Assay for Cherry-picked Compounds; AID 720496, 2013; shares compounds with Pol kappa inh-1; actives 77% (n = 1,500); Pol iota primer extension, TAMRA/BHQ fluorescence; Potency, µM, most hits filed as inhibitors
GALK confirm – Confirmation Assay for Inhibitors of Human Galactokinase (GALK). purified GALK, Kinase-Glo ATP depletion luminescence. actives 70% (n = 150). shares compounds with Pol eta inh-1. Potency, µM (titrated, usually from 115 µM), usual class: inhibitors
GALK redox cs – Confirmatory Assay for Inhibitors of Human Galactokinase (GALK): Phenol-HRP redox assay counterscreen; shares compounds with Pol eta inh-1; Phenol red-HRP H2O2 redox cycling, absorbance 600 nm; Potency, µM (top dose mostly 115 µM), most hits filed as inhibitors; actives 40% (n = 150); AID 2035, 2009
HEK293 tox-1 – Secondary Assay for Inhibitors of Human Galactokinase (GALK): HEK-293 Cell Viability Assay | shares compounds with Pol eta inh-1 | HEK-293 viability, ATP luminescence (CellTiter-Glo), 24/48 h | Potency, µM (series often up to 46.1 µM), hits mostly inhibitors | actives 10% (n = 170)
Pol kappa inh-2 – qHTS for Inhibitors of Polymerase Kappa: Confirmatory Assay for Cherry-picked Compounds; shares compounds with Pol eta inh-1; purified Pol-kappa, fluorescent strand-displacement substrate; Potency, µM, most hits filed as inhibitors; actives 76% (n = 920); AID 720501, 2013
Pol eta inh-2 – qHTS for Inhibitors of Polymerase Eta: Confirmatory Assay for Cherry-picked Compounds. shares compounds with Pol eta inh-1. Pol eta primer extension, TAMRA/BHQ fluorescence, 10 min. Potency, µM, hits mostly inhibitors. actives 64% (n = 2,600). AID 720502, 2013
GLS hit conf – qHTS for Inhibitors of Glutaminase (GLS): Hit Confirmation | shares compounds with GLS inh | biochemical glutaminase enzyme inhibition assay | Potency, µM (series often up to 46.1 µM), actives largely listed as inhibitors | 35 tested, under 10 active; calls by dose curve
HRP GOx counter – qHTS for Inhibitors of Glutaminase (GLS): Hit Confirmation in HRP Counterscreen; shares compounds with GLS inh; HRP/glutamate oxidase coupled Amplex Red fluorescence counterscreen; activity change, negative = inhibition, % at 46.1 µM; 35 tested, under 10 active
HEK293 tox-2 – qHTS for Inhibitors of Glutaminase (GLS): Hit Confirmation using Cytotoxicity | shares compounds with GLS inh | HEK-293 viability, CellTiter-Glo luminescence, 24 h | activity change, negative = cytotoxicity, % at 46.1 µM | 35 tested, under 10 active | AID 624264, 2012
Large screens that a line does not name were inactive (follow-up assays come after a bar, where shown). Only some compounds are listed: those with a hit (about 2.4% of all), similar ones and a draw of the others. Unless noted, calls come from the whole dose curve; as a rule, active = well fitted curve in the direction sought with a large enough effect; inconclusive = small, poorly fitted or top-dose-only effect, or another doubt; inactive = no such curve, though single readings can be large; an effect the other way counts as inactive or inconclusive.

NC(Cc1ccccc1)C(O)c1ccco1 (stereo not given)	none (no result: Pol eta inh-1, GCN5L2 inh, Pol beta inh, GLS inh)
CCOC(=O)CC(NS(=O)(=O)c1ccc2[nH]cc(C(=O)O)c(=O)c2c1)c1ccc(OCC)c(OC)c1 (stereo not given)	Pol eta inh-1 4µM, Pol beta inh 3.5µM, GLS inh 16µM, Pol iota inh 20µM, Pol kappa inh-1 50µM | Pol iota confirm 34 | Pol eta inh-2 27 | GLS hit conf 21µM | HRP GOx counter inactive | HEK293 tox-2 inactive
O=S(=O)(Nc1ccccc1O)c1cccc2cccnc12	GLS inh inconclusive | GLS hit conf inactive | HRP GOx counter inconclusive | HEK293 tox-2 inactive
CCC(CC)C1C(C#N)=C(N)Oc2cc(C)oc(=O)c21 (stereo not given)	none
CC(C)Cn1c(N)c(C(=O)COC(=O)C2Cc3ccccc3CN2S(C)(=O)=O)c(=O)n(C)c1=O (stereo not given)	Pol eta inh-1 22µM, Pol iota inh 45µM, Pol kappa inh-1 inconclusive (no result: Pol beta inh) | Pol kappa inh-2 inconclusive | Pol eta inh-2 inconclusive
N=C1S/C(=C\c2ccc(-c3ccccc3C(=O)O)o2)C(=O)N1c1ccc2c(c1)OCO2	Pol eta inh-1 20µM, Pol beta inh 25µM, GLS inh inconclusive, Pol iota inh 13µM, Pol kappa inh-1 79µM | Pol iota confirm 67 | Pol kappa inh-2 19 | Pol eta inh-2 43
O=C1CSC(=S)N1/N=C/c1ccc2c(c1)OCCO2	Pol iota inh inconclusive
